Test results from PubChem BioAssay (NCATS).
Inconclusive results are not listed. Calls of active or inactive are those of the source. Calls come from the whole dose curve; as a rule, active = well fitted curve in the direction sought with a large enough effect; inconclusive = small, poorly fitted or top-dose-only effect, or another doubt; inactive = no such curve, though single readings can be large; an effect the other way counts as inactive or inconclusive.

Assays:
[1] = P-glycoprotein substrates identified in KB-8-5-11 adenocarcinoma cell line, qHTS therapeutic library screen (AID 1346987); note: potency is the fitted concentration of half-maximal effect; nearly all actives have a fitted effect of over 65% in size
Method in brief: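 In this qHTS, P-gp-rich KB-8-5-11 cells received library compounds across a concentration range. Viability was quantified by luminescence after 72 h at 37 degree C.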

[2] = tested on: Zika virus NS2B-NS3 protease (linked construct); test: Confirmatory screen NINDS AMC qHTS for Zika virus inhibitors (AID 1347152); note: potency is the fitted concentration of half-maximal effect; nearly all actives have a fitted effect of over 70% in size
Method in brief: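 Purified NS2B-NS3 protease with NS2B hydrophilic domain linked to NS3 protease domain by flexible linker, 1 nM final in 10 mM Tris-HCl pH 8.0, 0.01% Tween 20. Compounds preincubated 15 min, room temperature; Bz-Nle-KRR-AMC 10 microM (Km 18.3 µM); 15-min fluorescence change, 4-parameter Hill fit.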

[3] = Confirmatory screen GU Rhodamine qHTS for Zika virus inhibitors qHTS (AID 1347157); note: potency is the fitted concentration of half-maximal effect; nearly all actives have a fitted effect of over 70% in size
Method in brief: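 A qHTS format was used, with compound concentrations ranging up to 114 microM. Each compound was preincubated with 25 nM NS2B-NS3 protease, and the substrate was then added at 1.5 microM. Curves were fitted with a 4-parameter Hill model.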

[4] = tested on: Zika virus NS2B-NS3 protease (unlinked complex); test: Primary screen GU Rhodamine qHTS for Zika virus inhibitors: Unlinked NS2B-NS3 protease assay (AID 1347159); note: potency is the fitted concentration of half-maximal effect; nearly all actives have a fitted effect of over 60% in size
Method in brief: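 Enzyme 25 nM in Tris-HCl pH 8.0 + 0.01% Tween 20; compounds up to 114 microM, 15 min RT dark; + Rhod110 substrate 1.5 microM; read t0 and 15 min; delta fluorescence → % inhibition → 4-parameter Hill fit.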

[5] = tested on: Zika virus NS2B-NS3 protease (linked construct); test: Primary screen NINDS Rhodamine qHTS for Zika virus inhibitors (AID 1347160); note: potency is the fitted concentration of half-maximal effect; nearly all actives have a fitted effect of over 55% in size
Method in brief: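 Enzyme (25 nM, linked NS2B-NS3) was preincubated 15 min with compound in 10 mM Tris-HCl pH 8.0, 0.01% Tween 20. Rhodamine110 substrate (1.5 microM) was then added and fluorescence read at start and after 15 min.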

[6] = Confirmatory screen NINDS Rhodamine qHTS for Zika virus inhibitors (AID 1347161); note: potency is the fitted concentration of half-maximal effect; nearly all actives have a fitted effect of over 60% in size
Method in brief: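 Purified linked NS2B-NS3 protease (NS2B hydrophilic domain joined to NS3 protease by flexible linker), 25 nM in 10 mM Tris-HCl pH 8.0, 0.01% Tween 20. Compounds titrated, 15 min preincubation at room temperature; 1.5 microM Rhodamine110 substrate, FITC fluorescence change over 15 min.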

[7] = tested on: Zika virus NS2B-NS3 protease (linked); test: 384 well plate NINDS AMC confirmatory qHTS for Zika virus inhibitors (AID 1347163); settings: Recombinant NS2B-NS3 protease, Ac-VKTGKR-AMC fluorescence; note: potency is the fitted concentration of half-maximal effect; nearly all actives have a fitted effect of over 50% in size
Method in brief: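 Enzyme (5, 30 or 60 nM final) first met test compounds for ~15 min. The AMC-tagged peptide Ac-VKTGKR-AMC followed at 30 microM. Fluorescence was then recorded at 25 min and scaled against no-enzyme and no-inhibitor wells.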

[8] = tested on: Zika virus NS2B-NS3 protease (linked construct); test: 384 well plate NINDS Rhodamine confirmatory qHTS for Zika virus inhibitors (AID 1347164);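 note: fluorescence from protease cleavage of Ac-LKRR-rhodamine 110 substrate; potency is the fitted concentration of half-maximal effect; nearly all actives have a fitted effect of over 65% in size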
Method in brief: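 Linked protease at a final 5 nM, 30 nM or 60 nM was preincubated ~15 min with compounds, then given 10 microM Ac-LKRR-Rhodamine 110. Fluorescence (ex 485/em 538 nm) after 25 min in the dark at room temperature.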

[9] = Vero cells viability qHTS for Zika virus inhibitors (AID 1347167); note: potency is the fitted concentration of half-maximal effect
Method in brief: (§1)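 Luminescent ATP readout (CellTiter Glo) after 30 min at 37 degrees C gives viability; cells in DMEM + 4% FBS were treated 24 to 48 hours with compound, following overnight attachment.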

[10] = HepG2 cells viability qHTS for Zika virus inhibitors (AID 1347168); note: potency is the fitted concentration of half-maximal effect
Method in brief: as §1

[11] = Tertiary RLuc qRT-PCR qHTS assay for Zika virus inhibitors (AID 1347169); note: potency is the fitted concentration of half-maximal effect; nearly all actives have a fitted effect of over 55% in size
Method in brief: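 Vero cells (1,000 per well) plated overnight at 37 degrees C, treated with compound in DMSO, then infected with recombinant ZIKV-RLuc (Cambodian) at MOI 1-2 for 48-72 hrs. Live-cell Renilla luciferase substrate added; luminescence read after 1-1.5 hrs.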

[12] = Primary qHTS for inhibitors of nuclear receptor binding SET domain protein 2 (NSD2) in an isogenic RCH-ACV NSD2 p.E1099K mutant (9B) (AID 1645876); note: potency is the fitted concentration of half-maximal effect; nearly all actives have a fitted effect of over 70% in size
[13] = Primary qHTS for inhibitors of nuclear receptor binding SET domain protein 2 (NSD2) in an RCH-ACV wild type WT cells (2C) (AID 1645877); note: potency is the fitted concentration of half-maximal effect; nearly all actives have a fitted effect of over 70% in size
[14] = molecular target: Luciferin 4-monooxygenase (Photinus pyralis) (UniProt P08659); test: Primary firefly luciferase (FLuc) qHTS assay for identification of artifact compounds. (AID 1845220); settings: outcome: dose series up to 54.1 µM unless noted; note: nearly all actives have a fitted effect of over 60% in size
Method in brief: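 FLuc 10 nM; luciferin 10 uM; ATP 10 uM; Tris-acetate pH 7.6, Mg-acetate 10 mM; 15 min RT preincubation; 5 min reaction; luminescence.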

[15] = tested on: Nanoluciferase (engineered Oplophorus gracilirostris luciferase); test: Primary Nanoluciferase (NLuc) qHTS assay for identification of artifact compounds. (AID 1845222);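 note: NLuc secreted into diluted conditioned medium of S16 cells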
Method in brief: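 NLuc from S16 cell medium (1:55) plus test compounds, 15 min, room temperature. Luminescence after Nano-Glo (1:100) addition, 5 min.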

[16] = Primary redox qHTS assay for identification of artifact compounds. (AID 1845223)
Method in brief: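 Redox-cycling detection via DTT (250 uM final) oxidation coupled to Amplex Red (25 uM)/HRP (250 mU/mL) in HBSS. 15 min preincubation plus 30 min after DTT, room temperature. Ex/Em 525/598 nm; 4-parameter Hill fit against DMSO and 10 uM DA3003.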

HEK293 = test: Cytotoxic Profiling of Annotated Libraries Using Quantitative High-Throughput Screening (AID 1296008); settings: Five cell lines viability, CellTiter-Glo ATP luminescence, 48-72 h; max response: active compounds read low; note: potency is the fitted concentration of half-maximal effect; nearly all actives have a fitted effect of over 60% in size
Method in brief: (§2)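 Cytotoxicity was measured as CellTiter-Glo ATP luminescence, read after 10 min at room temperature. Compound treatment of the cells lasted 48 or 72 hr at 37 degrees Celsius in a qHTS format.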

HaCat = test: as above; settings: Five cell lines viability, CellTiter-Glo ATP luminescence, 48-72 h; max response: active compounds read low
Method in brief: as §2

NIH3T3 = test: as above; settings: Five cell lines viability, CellTiter-Glo ATP luminescence, 48-72 h; max response: active compounds read low
Method in brief: as §2

C33A = test: Primary qHTS to identify gynecologic anti-cancer compounds using libraries of approved drugs and bioactive compounds (AID 1345084); settings: Gynecologic cancer cell panel viability, ATPlite luminescence, 48 h; series mostly up to 57.5 µM; note: potency is the fitted concentration of half-maximal effect; nearly all actives have a fitted effect of over 55% in size
Method in brief: (§3)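 Cells, 1,000 per well, were allowed to settle for 16 h at 37 C before compound addition. Five concentrations were tested for 48 h, and viability was read by ATPlite luminescence after 15 min at room temperature.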

CAOV3 = test: as above; settings: Gynecologic cancer cell panel viability, ATPlite luminescence, 48 h; series mostly up to 57.5 µM
Method in brief: as §3

CASKI = test: as above; settings: Gynecologic cancer cell panel viability, ATPlite luminescence, 48 h; series mostly up to 57.5 µM
Method in brief: as §3

Es-2 = test: as above; settings: Gynecologic cancer cell panel viability, ATPlite luminescence, 48 h; series mostly up to 57.5 µM
Method in brief: as §3

HeLa = test: as above; settings: Gynecologic cancer cell panel viability, ATPlite luminescence, 48 h; series mostly up to 57.5 µM
Method in brief: as §3

Hek293T = test: as above; settings: Gynecologic cancer cell panel viability, ATPlite luminescence, 48 h, control line for the selectivity index; series mostly up to 57.5 µM
Method in brief: as §3

JEG-3 = test: as above; settings: Gynecologic cancer cell panel viability, ATPlite luminescence, 48 h; series mostly up to 57.5 µM
Method in brief: as §3

OV90 = test: as above; settings: Gynecologic cancer cell panel viability, ATPlite luminescence, 48 h; series mostly up to 57.5 µM
Method in brief: as §3

PA-1 = test: as above; settings: Gynecologic cancer cell panel viability, ATPlite luminescence, 48 h; series mostly up to 57.5 µM
Method in brief: as §3

Tov-21-G = test: as above; settings: Gynecologic cancer cell panel viability, ATPlite luminescence, 48 h; series mostly up to 57.5 µM
Method in brief: as §3

Tov112D = test: as above; settings: Gynecologic cancer cell panel viability, ATPlite luminescence, 48 h; series mostly up to 57.5 µM
Method in brief: as §3

Measured: Potency

CC(C)=CCC[C@]1(C)C=Cc2c(O)c3c(c(CC=C(C)C)c2O1)O[C@]12C(=C[C@@H]4CC1C(C)(C)O[C@@]2(C/C=C(/C)C(=O)O)C4=O)C3=O
inactive: [14] | [15] | [16]
active: [1] 4.11 µM | [2] 9.87 µM | [3] 1.56 µM | [4] 2.82 µM | [5] 2.82 µM | [6] 2.48 µM | [7] 1 µM | [8] 7.08 µM | [9] 8.29 µM | [10] 2.94 µM | [11] 2.94 µM | [12] 0.578 µM | [13] 0.365 µM | HEK293 0.731 µM | HaCat 4.61 µM | NIH3T3 1.16 µM | C33A 5.62 µM | CAOV3 3.16 µM | CASKI 2.24 µM | Es-2 3.16 µM | HeLa 5.01 µM | Hek293T 5.62 µM | JEG-3 3.98 µM | OV90 5.01 µM | PA-1 4.47 µM | Tov-21-G 7.94 µM | Tov112D 5.01 µM
